The full ranking holds about 39,000 sequences; the median of “fluorescence intensity (a.u.)” is about 4,300, and the highest 2% start at about 39,000. Many of the other results were omitted from the sample, so the highest values are more common in it than they were.
Target: T1, OsSMF1 (Oryza sativa, UniProt Q6ZLB0 1-436)
T1 sequence: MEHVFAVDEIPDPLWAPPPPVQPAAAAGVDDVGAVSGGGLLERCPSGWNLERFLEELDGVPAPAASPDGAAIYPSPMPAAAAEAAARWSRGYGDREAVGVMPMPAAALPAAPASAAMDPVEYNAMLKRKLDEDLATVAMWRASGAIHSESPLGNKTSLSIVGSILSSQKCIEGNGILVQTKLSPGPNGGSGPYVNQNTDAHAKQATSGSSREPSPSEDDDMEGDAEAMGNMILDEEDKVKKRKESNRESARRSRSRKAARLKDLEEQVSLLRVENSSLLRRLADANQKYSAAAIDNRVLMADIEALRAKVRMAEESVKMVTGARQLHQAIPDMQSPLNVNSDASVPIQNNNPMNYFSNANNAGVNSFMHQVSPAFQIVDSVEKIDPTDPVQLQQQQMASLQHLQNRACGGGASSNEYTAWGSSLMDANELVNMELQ
Test: protein-binding microarray (RPBM); PBS, 2% BSA, 51.3 ng/ul salmon testes DNA, 50 uM zinc acetate, 200 nM TF, 25 C, 1 h; high values mean tight binding
Conditions: protein: recombinant; tags: N-terminal polyhistidine and DsRed monomer fusion (pET32a); chain copies: 2; label: CyDye5-dUTP incorporated in the synthesized complementary strand; 3' TTTTT single-stranded linker to array surface; dsDNA, one strand shown
Outline: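 In PBS with 2% BSA, salmon testes DNA and 50 µM zinc acetate, 200 nM protein was incubated on a custom Agilent array at 25 °C for 1 h and then washed off. The array had been made double-stranded by primer extension with Cy5-dUTP and blocked with 2% BSA. The proteins were transcription factors fused N-terminally to polyhistidine and DsRed, expressed in E. coli BL21-CodonPlus and purified on Ni–NTA. The binding signal is per-feature fluorescence intensity (arbitrary units) from an Axon 4000B scanner.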

| Sequence | binding signal |
| --- | --- |
| TATGAGTATCCTATATACATATATATACATATATATATACCGGAGTCACCTAGTGCAG | 27300 fluorescence intensity (a.u.) |
| CTGAAACCAACATCCAAGTCATCATGTCCAAGATGTCTCCCGGAGTCACCTAGTGCAG | 6640 fluorescence intensity (a.u.) |
| ATCTGCTTTGTGAGGCACATGAAGCTGGAGATATCTGTCACGGAGTCACCTAGTGCAG | 4740 fluorescence intensity (a.u.) |
| GACACATGAGGGCCCACATGTCATACATTGTGAATGACACCGGAGTCACCTAGTGCAG | 3900 fluorescence intensity (a.u.) |
| TGCTATGCATACGACTCAGCTGTCCGACTCATGTATGAATCGGAGTCACCTAGTGCAG | 3720 fluorescence intensity (a.u.) |
| AGCTCGTGACGTTAATCTCCGTATAACCAAGCCATGTTGTCGGAGTCACCTAGTGCAG | 6620 fluorescence intensity (a.u.) |
| TAGCAGCCAATTAGTCCACTTAATCACCCATGGATCGCGACGGAGTCACCTAGTGCAG | 3490 fluorescence intensity (a.u.) |
| TGTTTACGTCCAACGTTTAACCGCTCGTCTTATTTGAAATCGGAGTCACCTAGTGCAG | 21000 fluorescence intensity (a.u.) |
| CCTTTTCAATGTTCTTGTCATCACTGCTCGTGTCACCCGTCGGAGTCACCTAGTGCAG | 5650 fluorescence intensity (a.u.) |
| CGAATAAGCCCTTAATGTGTACGTTATTTGGTTTATCCACCGGAGTCACCTAGTGCAG | 3240 fluorescence intensity (a.u.) |
| CAAGTACCCAACCCGCGTCGTCATCGTCGTCTTCCTACTTCGGAGTCACCTAGTGCAG | 5510 fluorescence intensity (a.u.) |
| GTTCCACATTTCAGCATTAATGAATTGGCATACGTGATGACGGAGTCACCTAGTGCAG | 3360 fluorescence intensity (a.u.) |
| TTATTATTAGTAAATATGTAGTTTTACGATATTTAGTCTTCGGAGTCACCTAGTGCAG | 44400 fluorescence intensity (a.u.) |
| CCGCGGCCACCTGGCCTACCTCGCCTCTCCCGTGGGCCCCCGGAGTCACCTAGTGCAG | 3240 fluorescence intensity (a.u.) |
| AAAGTTTTGCATGCCGCTGTCGAAGTCGGCTTCCGCGTAGCGGAGTCACCTAGTGCAG | 32300 fluorescence intensity (a.u.) |
| TTAGCTAGACTACAGCTCTAGTAGAGCTGTAGAGGTAGAGCGGAGTCACCTAGTGCAG | 44000 fluorescence intensity (a.u.) |
| CCATCTCCGACGAATGATGCTTTGACACTTAATGCTGCGTCGGAGTCACCTAGTGCAG | 3350 fluorescence intensity (a.u.) |
| CCGCGCCGTCCCTCCTGACGCGGCGTCTCGCCGCCGCCGCCGGAGTCACCTAGTGCAG | 3780 fluorescence intensity (a.u.) |
| TCATACACATACAACTTTTCAGTCACATCATTTACAATTTCGGAGTCACCTAGTGCAG | 29000 fluorescence intensity (a.u.) |
| TATGGAGTGAAATGTCAGACTCCAAATGACTTATATGATGCGGAGTCACCTAGTGCAG | 64100 fluorescence intensity (a.u.) |
| CATTTCATATCAGAAGTGTGATCACTGTAACCCGCGGCGCCGGAGTCACCTAGTGCAG | 64500 fluorescence intensity (a.u.) |
| ATGGTGGAGAAGGTGACGATGACACGAGGTGATCTGGATCCGGAGTCACCTAGTGCAG | 3680 fluorescence intensity (a.u.) |
| AATTTCAGTACTCAGTTCATTAAATTAATTAAAGAAAGGCCGGAGTCACCTAGTGCAG | 51100 fluorescence intensity (a.u.) |
| TATATAAGAGACCTCACCTCCAAGAATCTCCAGAGAGAGACGGAGTCACCTAGTGCAG | 22900 fluorescence intensity (a.u.) |
| TGAACACGAACGCGACGCTTCTTCTGTCACGTACGCCCGTCGGAGTCACCTAGTGCAG | 3200 fluorescence intensity (a.u.) |
| CGTCTCGCCGGAGCGTTGACGAGGACCTCTCTACTCTTCACGGAGTCACCTAGTGCAG | 3680 fluorescence intensity (a.u.) |

— article PMC7819943, “Rice protein-binding microarrays: a tool to detect cis-acting elements near promoter regions in rice”
